Measurements as given in PubChem BioAssay (NCI).
Compounds without any hit were thinned out: in the full panel of roughly 83,000, 20% have a hit.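 Method: cells in 96-well plates; compound added at one concentration; 48 h incubation; percent growth measured; values under 10 scored active.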 Active and inactive are the calls of the source.

Columns and labels:
Test in all cases: NCI-60 one-dose screen, 48 h (100 = growth as untreated, 0 = no growth, -100 = all killed)
Conditions in all cases: 10 µM unless noted
NCI-H23 lung = tested on: NCI-H23 lung
NCI-H226 lung = tested on: NCI-H226 lung
NCI-H322M lung = tested on: NCI-H322M lung
HOP-62 NSCLC = tested on: HOP-62 NSCLC
NCI-H460 lung = tested on: NCI-H460 lung
HOP-92 NSCLC = tested on: HOP-92 NSCLC
NCI-H522 lung = tested on: NCI-H522 lung
A549/ATCC NSCLC = tested on: A549/ATCC NSCLC
786-0 renal = tested on: 786-0 renal
COLO 205 colon = tested on: COLO 205 colon

Measured: growth

O=C(Nc1ccc(-n2ccc3c(NC(=O)c4ccccc4)ncnc32)cc1)Nc1ccc(Cl)c(C(F)(F)F)c1
active: NCI-H23 lung -28.2% | NCI-H226 lung 8.8% | NCI-H460 lung -62.2% | HOP-92 NSCLC -8.52% | NCI-H522 lung -58.9% | A549/ATCC NSCLC -62.9%
inactive: NCI-H322M lung 36% | HOP-62 NSCLC 20.1% | 786-0 renal 37% | COLO 205 colon 17.4%

Cn1c(I)c(C#C[Si](C)(C)C)c(=O)[nH]c1=O
inactive: NCI-H23 lung 17.9% | NCI-H226 lung 78.9% | NCI-H322M lung 115% | HOP-62 NSCLC 76.4% | NCI-H460 lung 104% | A549/ATCC NSCLC 86.3%
active: HOP-92 NSCLC -82.8% | NCI-H522 lung -58.7% | 786-0 renal -10.8% | COLO 205 colon -59%

COc1ccc(-c2ccc(NC(=O)Nc3ccc(Cl)c(C(F)(F)F)c3)c(C)n2)cc1
inactive: NCI-H23 lung 30.9% | NCI-H226 lung 65.2% | NCI-H322M lung 71.4% | HOP-62 NSCLC 62.1% | NCI-H460 lung 30.9% | HOP-92 NSCLC 27% | NCI-H522 lung 24.8% | A549/ATCC NSCLC 38.7% | 786-0 renal 56.1% | COLO 205 colon 80.1%

Cc1cccc(Cc2cnc(NC(=O)CCc3ccc(C)o3)s2)c1
inactive: NCI-H23 lung 35.3% | NCI-H226 lung 35.1% | NCI-H322M lung 45.9% | HOP-62 NSCLC 47.5% | HOP-92 NSCLC 64.9% | A549/ATCC NSCLC 26.1% | 786-0 renal 29.8%
active: NCI-H460 lung 4.15% | NCI-H522 lung 4.74% | COLO 205 colon -9.57%

Cc1cn([C@]2(CF)O[C@H](CO)C2C)c(=O)[nH]c1=O (stereo not given in full)
inactive: NCI-H23 lung 111% | NCI-H226 lung 111% | NCI-H322M lung 108% | HOP-62 NSCLC 62.8% | NCI-H460 lung 125% | HOP-92 NSCLC 107% | NCI-H522 lung 87.1% | A549/ATCC NSCLC 109% | 786-0 renal 101% | COLO 205 colon 108%

CCNc1cc(S(=O)(=O)O)ccc1C
inactive: NCI-H23 lung 103% | NCI-H226 lung 103% | NCI-H322M lung 112% | HOP-62 NSCLC 90.8% | NCI-H460 lung 112% | HOP-92 NSCLC 104% | NCI-H522 lung 93.3% | A549/ATCC NSCLC 81.3% | 786-0 renal 99.8% | COLO 205 colon 92.8%

O=c1c2ccccc2sc2c(NCCN3CCOCC3)nc3ccccc3c12
inactive: NCI-H23 lung 68% | NCI-H226 lung 59.2% | NCI-H322M lung 104% | HOP-62 NSCLC 52% | NCI-H460 lung 27.3% | HOP-92 NSCLC 24.8% | NCI-H522 lung 63.1% | A549/ATCC NSCLC 43.1% | 786-0 renal 48.5% | COLO 205 colon 21.9%

COc1ccc(Cl)cc1NC(=O)c1cc2c([nH]1)-c1nc(N)sc1CCC2
inactive: NCI-H23 lung 86.4% | NCI-H226 lung 95.6% | NCI-H322M lung 87.1% | HOP-62 NSCLC 102% | NCI-H460 lung 109% | HOP-92 NSCLC 132% | NCI-H522 lung 64.3% | A549/ATCC NSCLC 69.6% | 786-0 renal 99.7% | COLO 205 colon 121%

O=C(Nc1ccccc1F)Nc1ccccc1Cl
inactive: NCI-H23 lung 77.5% | NCI-H226 lung 82.9% | NCI-H322M lung 103% | HOP-62 NSCLC 91.7% | NCI-H460 lung 92.4% | HOP-92 NSCLC 97.3% | NCI-H522 lung 54.9% | A549/ATCC NSCLC 88.5% | 786-0 renal 107% | COLO 205 colon 137%

NN=C(c1ccc(Cl)cc1)c1ccc(Cl)cc1
inactive: NCI-H23 lung 94.3% | NCI-H226 lung 108% | NCI-H322M lung 123% | HOP-62 NSCLC 108% | NCI-H460 lung 111% | HOP-92 NSCLC 97% | NCI-H522 lung 106% | A549/ATCC NSCLC 82.2% | 786-0 renal 104% | COLO 205 colon 110%

CN1C(=O)C2(NN=C(c3cccc4ccccc34)S2)c2ccccc21 (stereo not given)
inactive: NCI-H23 lung 50.4% | NCI-H226 lung 46.1% | NCI-H322M lung 44.4% | HOP-62 NSCLC 13.9% | NCI-H460 lung 14.6% | NCI-H522 lung 41.1% | 786-0 renal 33.5% | COLO 205 colon 23.5%
active: HOP-92 NSCLC -1.68% | A549/ATCC NSCLC 9.72%

COc1ccc(-c2nn(-c3ccc(NC(=O)Nc4ccc(Cl)c(C(F)(F)F)c4)cc3)cc2-c2ccncc2)cc1Cl
inactive: NCI-H322M lung 32.7% | A549/ATCC NSCLC 10.3%
active: NCI-H23 lung 6.3% | NCI-H226 lung 1.73% | HOP-62 NSCLC -0.289% | NCI-H460 lung -28.2% | HOP-92 NSCLC -22% | NCI-H522 lung -2.66% | 786-0 renal -33.7% | COLO 205 colon -74.5%

CC1(C)N=C(N)N=C(N)N1c1cccc(CCCCc2ccccc2)c1
active: HOP-62 NSCLC -23.5% | NCI-H460 lung 0.878% | HOP-92 NSCLC -30.8% | NCI-H522 lung -42.1% | A549/ATCC NSCLC -6.95% | 786-0 renal -48.4% | COLO 205 colon -84.7%
inactive: NCI-H23 lung 10.8% | NCI-H226 lung 25.9% | NCI-H322M lung 21.6%

O=[N+]([O-])c1cccc2cc(S(=O)(=O)O)ccc12
inactive: NCI-H23 lung 105% | NCI-H226 lung 103% | NCI-H322M lung 107% | HOP-62 NSCLC 98.8% | NCI-H460 lung 110% | HOP-92 NSCLC 85% | NCI-H522 lung 83.8% | A549/ATCC NSCLC 74.2% | 786-0 renal 100% | COLO 205 colon 105%

CCOc1ccc(NC(=O)Nc2cc(C(C)C)ccc2C)cc1
inactive: NCI-H23 lung 79.2% | NCI-H226 lung 92.8% | NCI-H322M lung 90.8% | HOP-62 NSCLC 95% | NCI-H460 lung 106% | HOP-92 NSCLC 55.1% | NCI-H522 lung 46.4% | A549/ATCC NSCLC 36.6% | 786-0 renal 13% | COLO 205 colon 98.7%

CC(=O)n1cc(/C=C2\N=C(c3ccc(Cl)cc3)N(c3ccc(S(=O)(=O)Nc4nccs4)cc3)C2=O)c2ccccc21
inactive: NCI-H23 lung 89% | NCI-H226 lung 94.7% | NCI-H322M lung 85.8% | HOP-62 NSCLC 97.6% | NCI-H460 lung 82.1% | HOP-92 NSCLC 95.9% | NCI-H522 lung 60% | A549/ATCC NSCLC 91% | 786-0 renal 88.6% | COLO 205 colon 115%

O=C(Nc1ccc(-n2cc(-c3ccncc3)c(-c3ccc(O)c(Cl)c3)n2)cc1)Nc1cccc(Cl)c1Cl
inactive: NCI-H23 lung 66% | NCI-H226 lung 73.7% | NCI-H322M lung 79.7% | HOP-62 NSCLC 87.6% | NCI-H460 lung 43% | HOP-92 NSCLC 16.5% | NCI-H522 lung 66.1% | A549/ATCC NSCLC 38.9% | 786-0 renal 58.3% | COLO 205 colon 39.1%

Cc1cc(NC(=O)c2cccc(C(F)(F)F)c2)ccc1-n1ccc2c(NC(=O)c3ccccc3)nccc21
inactive: NCI-H23 lung 94.6% | NCI-H226 lung 112% | NCI-H322M lung 77.4% | HOP-62 NSCLC 87.4% | NCI-H460 lung 116% | HOP-92 NSCLC 123% | NCI-H522 lung 85.6% | A549/ATCC NSCLC 86.8% | 786-0 renal 102% | COLO 205 colon 113%

CC(C)(C)OC(=O)N1CCN(CCn2cc(C(F)(F)F)c3c(Cl)ncnc32)CC1
inactive: NCI-H23 lung 44.8% | NCI-H226 lung 108% | NCI-H322M lung 96.2% | HOP-62 NSCLC 88.6% | NCI-H460 lung 59.3% | A549/ATCC NSCLC 96% | 786-0 renal 107% | COLO 205 colon 102%
active: HOP-92 NSCLC -23.1% | NCI-H522 lung -2.6%

COc1ccc(/C=C/C(=O)c2ccc(-n3cc(CN4CCN(c5cc6c(cc5F)c(=O)c(C(=O)O)cn6C5CC5)CC4)nn3)cc2)cc1OC
inactive: NCI-H23 lung 50.6% | NCI-H226 lung 32.4% | NCI-H322M lung 52.6% | HOP-62 NSCLC 38.7% | NCI-H460 lung 53.1% | HOP-92 NSCLC 81.6% | NCI-H522 lung 49.5% | A549/ATCC NSCLC 15.7% | 786-0 renal 43.7% | COLO 205 colon 60.9%

O=C1OC(N(Cc2ccc(Cl)cc2)c2ccccc2)c2ccccc21 (stereo not given)
inactive: NCI-H23 lung 99.7% | NCI-H226 lung 92.9% | NCI-H322M lung 89.6% | HOP-62 NSCLC 88.9% | NCI-H460 lung 111% | HOP-92 NSCLC 100% | NCI-H522 lung 65.8% | A549/ATCC NSCLC 90.5% | 786-0 renal 91% | COLO 205 colon 104%

COc1ccc(Cl)cc1NC(=O)c1cc2c(n1C)-c1nc(NC(=O)C(C)(C)C)sc1CC2
inactive: NCI-H23 lung 87.8% | NCI-H226 lung 89.6% | NCI-H322M lung 91.3% | HOP-62 NSCLC 76.4% | NCI-H460 lung 98.1% | HOP-92 NSCLC 67.9% | NCI-H522 lung 69% | A549/ATCC NSCLC 77.2% | 786-0 renal 94.7% | COLO 205 colon 97.7%

Cc1ccc2nc(-c3ccc(-n4on4-c4ccc(/C=C/c5ccc(-n6on6-c6ccc(-c7nc8ccc(C)cc8s7)cc6)cc5S(=O)(=O)O)c(S(=O)(=O)O)c4)cc3)sc2c1
inactive: NCI-H23 lung 105% | NCI-H226 lung 108% | NCI-H322M lung 112% | HOP-62 NSCLC 121% | NCI-H460 lung 114% | HOP-92 NSCLC 138% | NCI-H522 lung 117% | A549/ATCC NSCLC 113% | 786-0 renal 98.2% | COLO 205 colon 119%

COc1ccc(-c2nn(-c3ccc(NC(=O)c4cc(Cl)cc(Cl)c4)cc3)cc2-c2ccncc2)cc1Cl
inactive: NCI-H23 lung 83.7% | NCI-H226 lung 98.4% | NCI-H322M lung 88.6% | HOP-62 NSCLC 59.9% | NCI-H460 lung 38.3% | HOP-92 NSCLC 84.6% | NCI-H522 lung 87.6% | A549/ATCC NSCLC 53.1% | COLO 205 colon 46.9%
active: 786-0 renal 3.68%

CC(C)C(=O)Nc1nc2c(s1)CCCc1ccn(S(=O)(=O)c3ccccc3)c1-2
inactive: NCI-H23 lung 86.8% | NCI-H226 lung 94% | NCI-H322M lung 90% | HOP-62 NSCLC 90.6% | NCI-H460 lung 103% | HOP-92 NSCLC 112% | NCI-H522 lung 70.5% | A549/ATCC NSCLC 82.3% | 786-0 renal 89.9% | COLO 205 colon 110%

Cc1cc2c(cc1C)N(C(=O)CCl)CCN2C(=O)CCl
inactive: NCI-H322M lung 10.2%
active: NCI-H23 lung -57.1% | NCI-H226 lung -19.3% | HOP-62 NSCLC -46.7% | NCI-H460 lung -54.7% | HOP-92 NSCLC -72.5% | NCI-H522 lung -82.5% | A549/ATCC NSCLC -29.4% | 786-0 renal -24.8% | COLO 205 colon -41.7%

CS(=O)(=O)Nc1cccc(-c2ccc3ncnc(Nc4ccc(F)c(Cl)c4)c3c2)c1
active: NCI-H522 lung -23.6% | 786-0 renal -6.08% | COLO 205 colon -33.3%
inactive: NCI-H23 lung 42.6% | NCI-H226 lung 44.5% | NCI-H322M lung 15% | HOP-62 NSCLC 39.8% | NCI-H460 lung 20% | HOP-92 NSCLC 34.6% | A549/ATCC NSCLC 25.3%
